Here are results for 57 compounds from PubChem BioAssay AID2472 (National Center for Advancing Translational Sciences (NCATS), 2010).

The campaign covered roughly 290,000 compounds. About 2,000 (0.69%) were called active. This excerpt belongs to a sample that is enriched for actives. A number with no mark means an inactive call. No stated cut-off is given here; in the data, active means activity change below about -30%; inactive means the rest, inconclusive results apart.
On the % scale 0 is the no-effect control and ±100 the full control effect.

The nature of this assay: qHTS Assay for Inhibitors of Fructose-1,6-bisphosphate Aldolase from Giardia Lamblia: Coupling assay counterscreen. The settings on record: coupling enzyme system counterscreen, AmpLite Red fluorescence; at 58.2 µM (top of the series). The essentials:
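Coupling enzymes only (glyceraldehyde-3-phosphate) + compound, at 57.5 uM final, 10 min RT; add substrate/coupling/AmpLite Red mix, 20 min RT; fluorescence ex 525/em 598 nm. Actives flag coupling-system interference.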
Turning to `Cc1nn(-c2ccccc2)c(Cl)c1/C=C/C(=O)c1ccc(O)cc1`, the activity change, negative = inhibition is 6.85%. `Clc1ccccc1-c1cc(NCCN2CCOCC2)ncn1`: the activity change, negative = inhibition is 2.16%. The result for `CCOc1ccc(C(c2c(C)[nH][nH]c2=O)c2c(C)[nH][nH]c2=O)cc1OCC` reads -13.2%. The result for `c1ccc2c(Nc3ccncc3)nc(-c3ccc4c(c3)OCO4)nc2c1` reads -0.804%; that for `COC(=O)c1ccc(CNC(=O)C2CCC(=O)N(Cc3ccccn3)C2)cc1` (configuration not stated), 0.556%. In the case of `O=[N+]([O-])c1ccc(N(CCO)Cc2ccccc2)c([N+](=O)[O-])c1`, the activity change, negative = inhibition was -1.63%. As for `CN(Cc1ccc(F)cc1Cl)S(=O)(=O)c1cccs1`, the activity change, negative = inhibition was -12.4%. Consider `Cc1ccc(C(=O)NC2CCN(C(=O)Nc3ccc(F)cc3)CC2)cc1`, for which the activity change, negative = inhibition is -0.456%. Take `Nc1nc2c(nc(Cl)n2C2OC(CO)C(O)C2O)c(=O)[nH]1` (configuration not stated): the activity change, negative = inhibition is 1.07%. The result for `COC(=O)CCCC1=CC2=CC(=O)C(C)(OC(=O)c3cccs3)C(=O)C2=CN1c1ccc(CO)cc1` (configuration not stated) reads 1.62%; that for `CN(CCOc1ccccc1)C(=O)c1cc(COc2c(F)cccc2F)on1`, -0.542%. The result for `CN(NS(=O)(=O)c1cccs1)c1ncc(C(F)(F)F)cc1Cl` reads 1.61%.

Turning to `COc1cccc(-c2cc(NCCc3c[nH]c4ccc(OC)cc34)ncn2)c1`, the activity change, negative = inhibition is -31% (active).

With `C=C[C@](C)(O)CCC1C(=C)CCC2[C@@](C)(CO)CCC[C@@]12C` (some centres not stated), the activity change, negative = inhibition was 1.09%. The result for `CC(C)(c1ccccc1)c1ccc(OCCN2CCCC2)cc1` reads 1.45%; that for `Cc1ccc(NC(=O)CN2C(=O)NC(C)(c3ccc(Cl)cc3)C2=O)c(Br)c1` (configuration not stated), 8.8e-05%; that for `O=c1c2cc(Br)ccc2nc(-c2cccc(Cl)c2)n1O`, -2.84%. The result for `CC(=O)N(C1=C(Cl)C(=O)c2ccccc2C1=O)c1ccc(C(=O)O)cc1` reads -85.1% (active); that for `COC(=O)N1C(/C=C/C=C/c2ccc(OC)cc2)=Cc2ccccc2C1CC(C)=O` (configuration not stated), -0.194%. The result for `O=C(NC1CC1)C1=C[C@H](c2c[nH]c3ccccc23)C[C@H](OCc2ccc(CO)cc2)O1` reads -9.68%; that for `COc1ccc(CNC(=O)C(C)NCc2ccccc2Cl)cc1` (configuration not stated), -0.161%.

`C=CCc1ccccc1OCC(=O)N/N=C/c1ccccc1OCC`: the activity change, negative = inhibition is -30.1% (active).

For `c1ccc2cc3c(NCCN4CCOCC4)ccnc3cc2c1`, the activity change, negative = inhibition is -52.2% (active).

With `Cc1oc2c(c1C(=O)N1CCOCC1)C(=O)c1ccccc1C2=O`, the activity change, negative = inhibition was -40.8% (active).

Consider `COC(=O)c1cc2c(ccn2C)n1C`, for which the activity change, negative = inhibition is -5.9%. `Cc1ccc(OCc2nnc(SC3CCc4ccccc4C3=O)n2C)cc1` (configuration not stated): the activity change, negative = inhibition is -79.8% (active). Take `N#Cc1cccc(NC(=O)CN2CCCCCC2)c1`: the activity change, negative = inhibition was 0.599%. The result for `COC(=O)c1ccc(OCC(=O)NC(C)(C)C)cc1` reads -2.25%; that for `COc1ccc(C=Nc2cccc3ncccc23)cc1`, -34.4% (active); that for `COc1cccc([C@@H]2Oc3ccc(Br)cc3C(=O)[C@H]2OC(=O)NCc2ccc3c(c2)OCO3)c1`, 1.06%. As to `O=[N+]([O-])c1ccc(O)c(/C=N/Nc2ccccc2[N+](=O)[O-])c1`, the activity change, negative = inhibition was 0.257%.

For the compound `O=C(N/N=C/c1c(Cl)[nH]c2ccccc12)c1sc2ccccc2c1Cl`, the activity change, negative = inhibition is -8.68%. As for `Cn1cc(-c2nc3cnc(N4CCNCC4)nc3n(CCc3ccccc3)c2=O)c2ccccc21`, the activity change, negative = inhibition was -0.191%.

`Cc1nn(C)cc1/C=C1\CCC/C(=C\c2cn(C)nc2C)C1=O`: the activity change, negative = inhibition was -3.28%.

As to `C/C(=N\NC(=O)CNc1cccc2ccccc12)c1ccc(Br)s1`, the activity change, negative = inhibition was -0.7%. The result for `COc1ccc(NC(=O)CCn2ccnc2)c(OC)c1` reads 5.46%; that for `COc1ccc(C2Nc3ccccc3C(=O)N2Cc2ccccc2)cc1Cn1nnc2ccccc21` (configuration not stated), -34.4% (active); that for `CCOc1cc(-c2cc(-c3ccc(NC(C)=O)cc3)nc(N)c2C#N)ccc1O`, -0.764%. The result for `CC(=O)c1c(-c2ccccc2)c2ccccc2[nH]c1=O` reads 7.44%; that for `COc1ccc2c(c1)C(=C(C#N)C#N)C(=O)N2CCc1ccccc1`, -35.5% (active). In the case of `COc1cccc(CNC(=O)CCC2CCCN(Cc3ccc(OC(F)F)cc3)C2)c1` (configuration not stated), the activity change, negative = inhibition is 5.02%. For `CCC1Sc2ccc(S(=O)(=O)CCC(=O)NCc3cccs3)cc2NC1=O` (configuration not stated), the activity change, negative = inhibition was -3.89%. The result for `O=C(Nc1nnc(S(=O)(=O)N2CCCCCC2)s1)c1cccc(Br)c1` reads -13.3%. For the compound `O=C(Nc1cc(C(=O)Nc2ccc(S(=O)(=O)O)cc2)cc(C(=O)Nc2ccc(S(=O)(=O)O)cc2)c1)Nc1cc(C(=O)Nc2ccc(S(=O)(=O)O)cc2)cc(C(=O)Nc2ccc(S(=O)(=O)O)cc2)c1`, the activity change, negative = inhibition is 4.94%. The result for `CC(=O)Nc1ccc(NC(=O)C2CCCN(S(=O)(=O)c3ccc(Cl)cc3)C2)cc1` (configuration not stated) reads 1.51%; that for `CCSc1nsc(NC(=O)Nc2cccc(C(C)=O)c2)n1`, -3.71%; that for `CCOC(=O)C1=C(C(=O)OCC)C(C(=O)OCC)N(S(=O)(=O)C(F)(F)F)c2ccccc21` (configuration not stated), 0.565%. The result for `COc1c(O)c2c(=O)cc(OC)c3c4c(OC)cc(=O)c5c(O)c(OC)c6c(c(c1C[C@@](C)(O)[C@H]6C(C)=O)c23)c54` reads -12.5%. In the case of `NC(=O)C1CCN(C(=O)CC2C(=O)NCCN2Cc2cccc(Oc3ccccc3)c2)CC1` (configuration not stated), the activity change, negative = inhibition is -8.79%.

On to `CC(C)(C)c1ccc(C(=O)NCCn2c(N)c(C#N)c3nc4ccccc4nc32)cc1`, for which the activity change, negative = inhibition is -0.974%. In the case of `O=C(O)CCC(=O)NCc1ccc(C(=O)O)cc1`, the activity change, negative = inhibition is 3.84%.

Turning to `CC(=O)NC1CCN(CC(=O)Nc2nccs2)CC1`, the activity change, negative = inhibition is -1.15%.

As for `COc1cccc(C(=O)Nc2nnc(S(=O)(=O)N3CCCCC3)s2)c1`, the activity change, negative = inhibition is -31.6% (active).

As to `C=C1CCN(Cc2ccc(OC)cc2)S(=O)(=O)c2ccccc21`, the activity change, negative = inhibition was -9.95%. Turning to `COC1=C(N2CCOCC2)C(=O)c2ccccc2C1=O`, the activity change, negative = inhibition is -31.1% (active). The result for `COc1cc(NC(=O)c2ccccc2)c(OC)cc1NC(=O)Cc1ccccc1` reads -0.254%. The result for `COc1ccc(CCNC(=O)CSCc2ccc(Br)cc2)cc1OC` reads -0.53%.
